Test: inhibitors of PAF-induced NFkB signaling in CF airway cells, dose response, cell-based, uHTS hits, panel, cytotoxicity readout (AID 624344)
Settings: CF bronchial epithelial cells, PAF-induced NFkB reporter inhibition, with PAF, run 2; at 79 µM (top of the series) unless noted

| Compound | inhibition [%] |
| --- | --- |
| COc1cccc(-c2ccc3ncnc(NCc4ccc5c(c4)OCO5)c3c2)c1 | 113 |
| O=[N+]([O-])c1ccc(Oc2ccc(F)cc2)c2ccncc12 | 97.3 |
| CCCCN(c1ccccc1)c1ncnc(N)c1[N+](=O)[O-] | 101 |
| Clc1ccc(CSc2nnc(-c3ccncc3)o2)cc1 | 83.7 |
| CC1(C)CC(=O)C=C(NC2=CC3OC(c4ccccc4)OCC3OC2=O)C1 (stereo unspecified) | 114 |
| CCCCCCc1cc2cc(C(=O)OCC)c(=O)oc2cc1O | 117 |
| CCOC(=O)Cc1nnc2c(Nc3ccc(Cl)cc3)nc3nonc3n12 | 101 |
| Cc1nc(N)c(C#N)c(-c2cccnc2)c1-c1ccccc1 | 80 |
| CCc1cc(-c2[nH]ncc2-c2ccc(OC)cc2)c(O)cc1O | 104 |
| COc1ccc2[nH]c(=O)c3c(c2c1)OC(C)(C)C=C3 | 117 |
| Cc1[nH]nc2c1-c1nc3ccccc3nc1C(C)(C)C2 | 99.3 |
| C=C(c1ccc2nc(NC(=O)OC)[nH]c2c1)c1cccs1 | 110 |
| Cc1ccc(C(C(=O)NCc2ccccc2)N(Cc2cccs2)C(=O)c2ccc3c(c2)OCCO3)cc1 (stereo unspecified) | 98.3 |
| CC1C(=O)N(Cc2cn(Cc3ccco3)nn2)CCS(=O)(=O)N1Cc1ccc(-c2ccccc2C(F)(F)F)cc1 (stereo unspecified) | 114 |
| Cc1ccc(-c2c(C#N)c(N)n3c(nc4ccccc43)c2C#N)cc1 | 50.7 |
| CC(C)C[C@H]1CNC(=S)N1C[C@H]1CCCN1C[C@H](Cc1ccccc1)N1C[C@H](Cc2ccc(O)cc2)N(CC2CCCCCC2)C1=S | 112 |
| CCOC(=O)c1c(C)cc2c(CO)n[nH]c(=O)c2c1C | 95.8 |
| CCOc1ccccc1N1CCN(C(=O)c2cc(-c3cc(OC)ccc3OC)nc3ccccc23)CC1 | 104 |
| C[C@@H]1CN([C@H](C)CO)C(=O)c2cc(NC(=O)Nc3ccc(C(F)(F)F)cc3)ccc2O[C@H]1CN(C)S(=O)(=O)c1cccs1 | 96.8 |
| CC(=O)c1c(C)n(-c2ccccc2)c2ccc(O)cc12 | 91.5 |
| COc1ccc(OC)c(-c2nnc3n2N=C(c2ccc(OC)c(OCC4CC4)c2)CS3)c1 | 85.1 |

From PubChem BioAssay
